This excerpt belongs to a sample that is enriched for hits.
BLM helicase inh – inhibitors of human Bloom syndrome helicase BLM; P54132; recombinant BLM DNA unwinding, fluorescence dequenching; Potency, µM (titrated, usually from 56.1 µM), for inactives: top-dose activity change, negative = inhibition, hits mostly inhibitors; 0.2% of 350,000 active; AID 2528;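 also: plate controls were vehicle for no effect and no enzyme for full effect; nearly all actives have a fitted effect of over 35% in size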
RECQ1 inh – RECQ1 (human) helicase inhibition. P46063. RECQ1 DNA unwinding, red fluorescence kinetic read. Potency, µM (highest dose often 57.3 µM), for the others: top-dose activity, negative = inhibition, hits mostly inhibitors. 0.54% of 240,000 active. AID 2549;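 also: plate controls were vehicle for no effect and no enzyme for full effect; nearly all actives have a fitted effect of over 30% in size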
Target sequence (P46063 whole entry, looked up): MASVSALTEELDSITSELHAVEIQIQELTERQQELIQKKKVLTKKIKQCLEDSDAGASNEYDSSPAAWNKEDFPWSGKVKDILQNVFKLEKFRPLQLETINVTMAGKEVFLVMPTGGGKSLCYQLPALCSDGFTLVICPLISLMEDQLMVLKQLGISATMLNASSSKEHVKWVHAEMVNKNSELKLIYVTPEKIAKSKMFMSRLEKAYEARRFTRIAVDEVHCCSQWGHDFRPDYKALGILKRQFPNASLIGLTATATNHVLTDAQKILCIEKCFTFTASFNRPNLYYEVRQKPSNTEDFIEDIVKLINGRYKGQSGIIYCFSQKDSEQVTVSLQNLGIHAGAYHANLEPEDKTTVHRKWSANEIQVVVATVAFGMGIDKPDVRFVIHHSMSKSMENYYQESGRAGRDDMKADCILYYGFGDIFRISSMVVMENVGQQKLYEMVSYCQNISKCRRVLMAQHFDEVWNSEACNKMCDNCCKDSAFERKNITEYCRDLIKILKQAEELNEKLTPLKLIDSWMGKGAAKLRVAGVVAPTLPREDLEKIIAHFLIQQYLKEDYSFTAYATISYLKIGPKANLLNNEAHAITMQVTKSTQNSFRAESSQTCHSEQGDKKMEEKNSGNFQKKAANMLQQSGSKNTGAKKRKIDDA
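50 nM RECQ1T1 preincubated 15 min with compound in Tris pH 8.0 buffer with MgCl2, DTT, Tween-20 and 2.5 ug/ml poly(dI-dC); started with 200 nM TAMRA/BHQ-2 forked duplex and 2 mM ATP. Unwinding read as fluorescence (525/598 nm), two reads 2 h apart.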
GCN5L2 inh – GCN5L2 (KAT2A) acetyltransferase inhibition; GCN5L2 HAT assay, ThioGlo1 CoA-SH fluorescence; Potency, µM (series often up to 58.9 µM), without a hit: at the highest dose activity change, negative = inhibition, actives largely listed as inhibitors; 0.21% of 390,000 active; AID 504327
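ThioGlo1-coupled HAT assay: 20nM GCN5L2, 70uM acetyl-CoA, 75uM H3(1-25) peptide, pH 7.5. Fluorescence read at 340/540nm at start and after 20 min at room temperature.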
KDM4E inh – JMJD2E (human) inhibition | Potency, µM (titrated, usually from 57.1 µM), without a hit: at the top dose activity change, negative = inhibition, hits mostly inhibitors | B2RXH2 | JMJD2E catalytic domain, FDH-coupled NADH fluorescence (FDH is formaldehyde dehydrogenase) | 1.6% of 230,000 active | AID 2147; active = well fitted inhibition curve with a large enough effect, not every such curve was filed as active; inconclusive = small, poorly fitted or top-dose-only effect, or another doubt; inactive = no such curve, though single readings can be large or run the other way;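 also: 0% = wells with enzyme and -100% = buffer wells without enzyme; nearly all actives have a fitted effect of over 50% in size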
TDP1 block – blocks human tyrosyl-DNA phosphodiesterase 1 | Potency, µM (doses to about 130 µM), for inactives: at the highest dose activity change, negative = inhibition, usual class: inhibitors | 0.28% of 350,000 active | AID 485290 | Q9NUW8 | recombinant TDP1, AlphaScreen DNA substrate cleavage; also: nearly all actives have a fitted effect of over 40% in size
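Steps: enzyme plus compound, 15 min RT; add biotin/phosphotyrosine-FITC oligonucleotide (15 nM final), react 5 min; add donor/acceptor beads (10 ug/ml final), 10 min; read AlphaScreen. Tdp1 at 1 nM final.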
APE1 inh – APE1 (human) endonuclease inhibition | P27695 | recombinant APE1, TAMRA/BHQ-2 abasic DNA cleavage fluorescence | Potency, µM (doses to about 65.8 µM), for inactives: top-dose activity change, negative = inhibition, most hits filed as inhibitors | 0.35% of 350,000 active | AID 2517;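 also: plate controls were vehicle for no effect and reference inhibitor for full effect; nearly all actives have a fitted effect of over 55% in size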
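Quantitative HTS: incision of a TAMRA/BHQ-2 double-stranded substrate bearing a tetrahydrofuran abasic site by 0.75 nM APE1 raises fluorescence. Substrate 50 nM final, added after 15 min compound preincubation at room temperature; progress as third-minus-first kinetic read difference.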
* marks the source's active call; other numbers are inactive results; i = inactive; ? = inconclusive; · = no result shown; ! = a repeat was not active; [ ] = another dose, or the depositor's remark. Unless noted, calls follow the shape of the dose curve; as a rule, active = well fitted curve in the direction sought with a large enough effect; inconclusive = small, poorly fitted or top-dose-only effect, or another doubt; inactive = no such curve, though single readings can be large; an effect the other way counts as inactive or inconclusive. Unless noted, % is scaled to controls: 0 for no effect and ±100 for the full control effect; potency is read from the fitted curve at half-maximal effect.

SMILES	BLM helicase inh	RECQ1 inh	GCN5L2 inh	KDM4E inh	TDP1 block	APE1 inh
CCc1ccc(NCc2cc3cc4c(cc3n(CC(=O)Nc3ccccc3Cl)c2=O)OCO4)cc1	-6%	·	-11%	·	6%	·
CCNc1nc(NCC)n2c(SCC(=O)Nc3cccc(F)c3)nnc2n1	·	·	-4%	·	-4%	12µM*
CCCCCCCCCCCCCCCCC(C(=O)O)C(O)(CC(=O)O)C(=O)O (stereo unspecified)	?	·	1.1µM*	·	·	·
CCOP(=O)(OCC)C(=Cc1cc(C(C)(C)C)c(O)c(C(C)(C)C)c1)P(=O)(OCC)OCC	-1%	-12%	23%	·	-3%	-2%
N[C@H](C(=O)O)c1nn[nH]n1	2%	i	-5%	20µM*	11%[56.1 µM]	-4%
COc1cccc(N2C(=O)CC(Nc3ccc(N4CCOCC4)cc3)C2=O)c1 (stereo unspecified)	-8%	-16%	-3%	-13%	7%	4%
CN(C)c1ccc(-c2ccc3ncnc(-n4ccnc4)c3c2)cc1	-9%	-12%	25µM*	·	·	-7%
CC(C)(C)NS(=O)(=O)c1cccc(-c2nnc(SCC(=O)Nc3ccc(C(=O)O)cc3)n2-c2ccc(F)cc2)c1	·	·	·	·	·	51%
Oc1c(Br)cc(/C=N/n2c(-c3ccccc3)n[nH]c2=S)cc1Br	-1%	·	?	·	25µM*	-22%
CCOC(=O)c1oc2ccccc2c1NC(=O)COc1cccc(OC)c1	-3%	-10%	1%	5µM*	-5%	-17%
C=C(C)C(=O)Nc1cccc(C2=NOC3(C2)C[C@@H](C(N)=O)N(C(=O)C2(C)CC2)C3)c1 (stereo partly specified)	4%	10µM*	-35%	-17%	11µM*	?
CCN(C(=O)C1CCN(S(=O)(=O)c2ccc3c(c2)CCCN3C(=O)C2CCC2)CC1)c1cccc(C)c1	-7%	·	0%	·	3%	·
O=[N+]([O-])c1ccccc1-c1ccc(C(=S)N2CCCC2)o1	-18%	10%	-26%	25µM*	6%	-9%
Cn1c(=O)[nH]c(=O)c2c1[nH]c(=S)n2CCCc1ccccc1	-2%	·	16µM*	·	·	8%
COc1ccc(-c2cn3nc(N4CCCC(C(=O)NCc5ccc(Cl)cc5)C4)sc3n2)cc1 (stereo unspecified)	-2%	·	-4%	·	4%	·
CCOC(=O)CCN(c1ccccc1)S(=O)(=O)c1cc(-c2cc(C)no2)ccc1C	-6%	·	-1%	·	3%	·
COc1ccc(N=Cc2sc3ccccc3c2Cl)cc1	-4%	i	-13%	-29%	2%	-7%
O=C(N/N=C/c1cc([N+](=O)[O-])ccc1O)Nc1ccccc1	-5%	i	-7%	28µM*	8%	-2%
CSC1=NS(=O)(=O)c2c(C)nn(C)c2S1	-8%	-6%	28µM*	3.5µM*	9%	-2%
O=[N+]([O-])c1ccc(/C=N/Nc2ncc(Br)cn2)cc1	-16%	·	-10%	·	50µM*	-7%
Cc1cc(NS(=O)(=O)c2ccc(NC(=O)CSc3nc4sc(C(=O)O)c(C)c4c(=O)[nH]3)cc2)no1	4%	3%	-2%	-28%	5%	-6%
O=C(NCCCN1CCOCC1)C(=O)N/N=C/c1ccccc1O	4%	-4%	-6%	11µM*	·	3%
COc1ccc(OC)c(Nc2nc(NCc3ccco3)c3ccccc3n2)c1	28µM*	·	-2%	·	·	-8%
COc1ccc(N2CCN(CC(=O)Nc3cc(C)on3)CC2)cc1	-4%	-3%	0%	25µM*	-10%	25%
COC/C=C/C1=CC2=CC(=O)C(C)(OC(=O)c3cnc4ccccc4n3)C(=O)C2=CN1CCN1CCOCC1 (stereo unspecified)	-15%[12.4 µM]	12%[11.5 µM]	1%	13µM*!	4%[21 µM]	-6%[12.4 µM]
CCOC(=O)c1cc2c(ccn2C)n1Cc1ccccc1Cl	-4%	-6%	1%	?	7%	3%
CO[C@H](C(=O)[C@@H](O)[C@@H](C)O)C1Cc2cc3cc(O[C@H]4C[C@@H](O[C@H]5C[C@@H](O)[C@H](O)[C@@H](C)O5)[C@@H](O)[C@@H](C)O4)c(C)c(O)c3c(O)c2C(=O)[C@H]1O[C@H]1C[C@@H](O[C@H]2C[C@@H](O[C@H]3C[C@](C)(O)[C@H](O)[C@@H](C)O3)[C@H](O)[C@@H](C)O2)[C@H](O)[C@@H](C)O1 (stereo partly specified)	-6%	·	8%	·	·	·
O=C1C=CC(=O)C2=C1C1c3ccccc3C2c2ccccc21	-10%	-18%	·	14µM*	6%	-5%
COC(=O)C1=C(C)NC(=O)/C1=C\c1cc(C)n(-c2ccc(F)cc2)c1C	-21%	i	-12%	20µM*	-2%	17%
CC(=Nc1ccccc1N)c1c(C)cc(=O)n(O)c1O	-7%	-2%	-26%	·	15%	?

Screening results deposited in PubChem BioAssay by National Center for Advancing Translational Sciences (NCATS).
